# According to the OligoGym collection:
# Molecular target: FGFR1
# Assay: pooled miR-30 sensor sort-seq; sequence = guide strand
# Conditions: shRNA
# Note: reference of the scale not given here.
row,Sequence,sensor-assay potency score (higher = more potent)
1,TAAATCTCTGGTAACGACCCTT,0.102
2,TTTTATAGTAGTCGATGTGGTG,-0.492
3,TTGTGCACAGCCATCTGGCTGT,-0.135
4,TTTTAATATATAGCAACTGATG,-1.31
5,TCTGTCACCAGGACATTCCTGG,0.104
6,TTCATCATCTCCATTTCTGAGA,-0.548
7,TCTTAAGTGAAGCACCTCCATC,-1.39
8,TTGAAGGTGGGTCTCTGTGAGG,-0.69
9,TCATTCTCCACAATGCAGGTGT,0.557

# Molecular target: FHOD1
# Assay: as above
# Conditions: shRNA
row,Sequence,sensor-assay potency score (higher = more potent)
1,TAGCTTCTCAATGCCATCCTTG,-0.31
2,ATGACTGTCAGCATCTCCCCGG,-0.753
3,TTCTTCGATGTCTCCATCCTCC,-0.285
4,TACAAACACCAACAGCAGCTTC,-0.751
5,TCGTAGAGCACAAGCTGCGTGC,-0.434
6,TCTGTCTCGGTGATCATGCGTC,-0.332
7,TTTGTAGATGCTCCTCTCGCTG,-1.11
8,TTCTACAAACACCAACAGCAGC,-1.07
9,TTGTTGATGAGGGTGACCGTGT,-0.769
10,TTGCAGAGCACAATCCTCCAAC,-0.554
11,TTGTAGATGCTCCTCTCGCTGG,-0.582
